Measurements: PubChem BioAssay (EPA / NIEHS)
Records with an inconclusive call do not appear. Activity calls are given as the source filed them. Rule for the calls, unless noted: active = hit-call score of the fitted dose curve at least 0.9, where 1 is the maximum; inconclusive = response in the unintended direction; inactive = score below 0.9.

Tests used:
[1] = ATG_TCF_b_cat_CIS: Attagene CIS-FACTORIAL HepG2 Assay for human T-Cell-Factor with beta-catenin (TCF/b-cat) (AID 2282965; active = hit-call score of the fitted dose curve at least 0.9, where 1 is the maximum; inactive = score below 0.9); conditions: HepG2 TCF/beta-catenin cis-reporter transcription, actives raise or lower the signal
Summary of the method: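 HepG2 cells transiently transfected with cis-promoter-driven multiplexed reporter units; reporter mRNA measured 24 h after dosing by RT-PCR, FAM labelling, HpaI digestion and capillary electrophoresis. Bidirectional fitting relative to DMSO baseline.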

[2] = ATG_TAL_CIS: Attagene CIS-FACTORIAL HepG2 Assay for human TAL Basal Promoter (AID 2282966; active = hit-call score of the fitted dose curve at least 0.9, where 1 is the maximum; inactive = score below 0.9;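 note: background control endpoint measuring basal TAL promoter reporter mRNA not a specific factor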); conditions: HepG2 Attagene cis-factorial TAL promoter reporter; actives raise or lower the signal
Summary of the method: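 Endogenous transcription-factor activity is sensed in HepG2 cells through transfected cis-promoter reporter constructs. After 24 h dosing, reporter transcripts are quantified by RT-PCR and capillary electrophoresis. Gain or loss of signal is fitted relative to DMSO.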

[3] = ATG_VDRE_CIS: Attagene CIS-FACTORIAL HepG2 Assay for human Vitamin D Receptor Element (VDRE) (AID 2282968; active = hit-call score of the fitted dose curve at least 0.9, where 1 is the maximum; inactive = score below 0.9); conditions: HepG2 VDRE cis-reporter transcription, actives raise or lower the signal
Summary of the method: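 Transient MRTU transfection of HepG2, 24 h compound exposure. Readout: reporter transcripts via RT-PCR and capillary electrophoresis, fluorescence. Bidirectional fit vs DMSO.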

[4] = molecular target: Estrogen receptor (Homo sapiens) (UniProt P03372); experiment: ATG_ERa_TRANS: Attagene TRANS-FACTORIAL HepG2 Assay for human Estrogen Receptor alpha (ERa) (AID 2282970); conditions: HepG2 Attagene TRANS ERa GAL4 reporter, mRNA
Summary of the method: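 Transfected HepG2 cells carrying GAL4-UAS-driven reporter units were dosed for 24 hours. Total RNA was reverse-transcribed, reporter sequences PCR-amplified, FAM-labelled, HpaI-digested and resolved by capillary electrophoresis. Increases over DMSO control defined activity.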

[5] = molecular target: X-box-binding protein 1 (Homo sapiens) (UniProt P17861); experiment: ATG_Xbp1_CIS: Attagene CIS-FACTORIAL HepG2 Assay for human X-box Binding Protein 1 (XBP1) (AID 2282972; active = hit-call score of the fitted dose curve at least 0.9, where 1 is the maximum; inactive = score below 0.9); conditions: HepG2 XBP1 cis-element reporter, Attagene multiplex; actives raise or lower the signal
X-box-binding protein 1 (Homo sapiens), sequence (P17861 whole entry, looked up): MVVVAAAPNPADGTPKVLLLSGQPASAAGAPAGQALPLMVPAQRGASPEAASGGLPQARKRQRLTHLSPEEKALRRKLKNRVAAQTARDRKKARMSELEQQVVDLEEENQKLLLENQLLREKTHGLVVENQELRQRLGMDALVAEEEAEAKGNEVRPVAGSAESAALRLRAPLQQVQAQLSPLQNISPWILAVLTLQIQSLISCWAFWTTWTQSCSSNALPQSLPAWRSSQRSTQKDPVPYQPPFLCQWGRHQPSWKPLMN
Summary of the method: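 Reporter transcripts were quantified by RT-PCR with fluorescent primer extension and capillary electrophoresis after 24 h chemical exposure. Cells: transiently transfected HepG2 carrying cis-regulated reporter constructs; data fitted bidirectionally relative to DMSO.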

[6] = ATG_GAL4_TRANS: Attagene TRANS-FACTORIAL HepG2 Assay for GAL4 (Internal Marker) (AID 2282976); conditions: HepG2 Attagene TRANS GAL4 internal marker reporter
Summary of the method: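 Fluorescence from capillary electrophoresis of labelled RT-PCR products quantifies reporter mRNA induction after 24 h dosing of HepG2 cells carrying transfected GAL4-UAS reporter transcription units. Vehicle DMSO serves as baseline.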

[7] = molecular target: Estrogen-related receptor gamma (Homo sapiens) (UniProt P62508); experiment: ATG_ERRg_TRANS: Attagene TRANS-FACTORIAL HepG2 Assay for human Estrogen-Related Receptor gamma (ERRg) (AID 2282977); conditions: HepG2 Attagene TRANS reporter, ERRg transactivation;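 note: hits increase reporter signal over DMSO so potencies reflect activators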
Estrogen-related receptor gamma (Homo sapiens), sequence (P62508 whole entry, looked up, the tested form may be a part): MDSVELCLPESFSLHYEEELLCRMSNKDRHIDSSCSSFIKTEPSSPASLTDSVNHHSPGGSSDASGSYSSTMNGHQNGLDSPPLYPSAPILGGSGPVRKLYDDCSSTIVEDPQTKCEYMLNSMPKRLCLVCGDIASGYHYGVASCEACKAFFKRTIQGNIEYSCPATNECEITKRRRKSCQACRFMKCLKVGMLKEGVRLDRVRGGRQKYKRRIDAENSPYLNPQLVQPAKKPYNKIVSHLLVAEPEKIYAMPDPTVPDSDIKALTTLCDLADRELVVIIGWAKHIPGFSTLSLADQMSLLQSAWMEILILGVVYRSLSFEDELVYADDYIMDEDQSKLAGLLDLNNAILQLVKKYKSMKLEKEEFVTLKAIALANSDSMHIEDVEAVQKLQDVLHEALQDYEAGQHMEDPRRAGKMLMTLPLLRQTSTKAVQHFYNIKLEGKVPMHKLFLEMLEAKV
Summary of the method: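 Exogenous NR-Gal4 chimera activity was assessed in HepG2 cells bearing transfected GAL4-UAS reporters. After 24 h dosing, total RNA underwent RT-PCR, fluorescent primer extension and HpaI digestion before capillary electrophoresis, with gain of signal scored against DMSO.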

[8] = molecular target: Bile acid receptor (Homo sapiens) (UniProt Q96RI1); experiment: ATG_FXR_TRANS: Attagene TRANS-FACTORIAL HepG2 Assay for Farnesoid X Receptor (FXR) (AID 2282979); conditions: HepG2 Attagene TRANS FXR-GAL4 reporter transcription;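 note: hits raise reporter mRNA above DMSO so AC50 marks FXR activation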
Bile acid receptor (Homo sapiens), sequence (Q96RI1 whole entry, looked up, the tested form may be a part): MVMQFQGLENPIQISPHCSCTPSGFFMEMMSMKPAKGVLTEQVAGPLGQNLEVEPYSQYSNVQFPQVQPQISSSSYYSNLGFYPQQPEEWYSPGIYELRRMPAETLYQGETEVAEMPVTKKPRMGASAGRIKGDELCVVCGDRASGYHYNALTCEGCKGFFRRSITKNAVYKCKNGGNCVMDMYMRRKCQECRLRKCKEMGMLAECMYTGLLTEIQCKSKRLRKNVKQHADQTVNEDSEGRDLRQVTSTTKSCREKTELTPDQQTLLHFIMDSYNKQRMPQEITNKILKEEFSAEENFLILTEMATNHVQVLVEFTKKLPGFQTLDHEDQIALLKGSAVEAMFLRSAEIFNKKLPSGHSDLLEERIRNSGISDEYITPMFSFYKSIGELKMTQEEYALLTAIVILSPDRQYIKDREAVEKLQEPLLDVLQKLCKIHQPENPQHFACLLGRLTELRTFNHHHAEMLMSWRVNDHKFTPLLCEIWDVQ
Summary of the method: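 Chimeric FXR-GAL4 activity in transiently transfected human HepG2 liver cells is scored as induction of reporter mRNA after 24 h of dosing. Detection uses RT-PCR with fluorescent labelling and capillary electrophoresis, with DMSO serving as baseline.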

[9] = molecular target: Nuclear receptor subfamily 4 group A member 2 (Homo sapiens) (UniProt P43354); experiment: ATG_NURR1_TRANS: Attagene TRANS-FACTORIAL HepG2 Assay for human Nuclear Receptor Related Protein 1 (NURR1) (AID 2282985); conditions: HepG2 Attagene TRANS reporter, mRNA readout
Nuclear receptor subfamily 4 group A member 2 (Homo sapiens), sequence (P43354 whole entry, looked up, the tested form may be a part): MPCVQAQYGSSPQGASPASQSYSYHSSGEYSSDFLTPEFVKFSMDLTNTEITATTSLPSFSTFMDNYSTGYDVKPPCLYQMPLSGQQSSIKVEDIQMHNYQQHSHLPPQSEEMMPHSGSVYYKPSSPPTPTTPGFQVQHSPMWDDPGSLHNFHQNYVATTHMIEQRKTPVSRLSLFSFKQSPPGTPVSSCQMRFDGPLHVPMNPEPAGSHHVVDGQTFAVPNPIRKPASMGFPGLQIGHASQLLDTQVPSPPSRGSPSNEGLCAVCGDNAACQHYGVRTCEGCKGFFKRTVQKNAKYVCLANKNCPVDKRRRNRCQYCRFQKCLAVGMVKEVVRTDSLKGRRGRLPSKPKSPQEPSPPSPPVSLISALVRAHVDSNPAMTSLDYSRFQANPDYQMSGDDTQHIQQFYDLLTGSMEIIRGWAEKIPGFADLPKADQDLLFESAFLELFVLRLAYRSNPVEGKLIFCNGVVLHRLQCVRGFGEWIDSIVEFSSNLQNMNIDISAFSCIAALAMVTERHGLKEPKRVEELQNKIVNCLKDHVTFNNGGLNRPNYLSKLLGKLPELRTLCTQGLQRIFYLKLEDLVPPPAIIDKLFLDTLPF
Summary of the method: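 Read-out: reporter mRNA induction by RT-PCR plus capillary electrophoresis with fluorescence detection, after 24 h dosing of transfected HepG2 cells. Exogenous NR-Gal4 chimera activity drives GAL4-UAS reporter; activity fitted upward versus DMSO.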

[10] = molecular target: Transcriptional activator Myb (Homo sapiens) (UniProt P10242); experiment: ATG_Myb_CIS: Attagene CIS-FACTORIAL HepG2 Assay for human Myeloblastosis (Myb) Proto-Oncogene Transcription Factor (AID 2282986; active = hit-call score of the fitted dose curve at least 0.9, where 1 is the maximum; inactive = score below 0.9); conditions: HepG2 Attagene CIS-FACTORIAL Myb reporter transcription; actives raise or lower the signal
Transcriptional activator Myb (Homo sapiens), sequence (P10242 whole entry, looked up): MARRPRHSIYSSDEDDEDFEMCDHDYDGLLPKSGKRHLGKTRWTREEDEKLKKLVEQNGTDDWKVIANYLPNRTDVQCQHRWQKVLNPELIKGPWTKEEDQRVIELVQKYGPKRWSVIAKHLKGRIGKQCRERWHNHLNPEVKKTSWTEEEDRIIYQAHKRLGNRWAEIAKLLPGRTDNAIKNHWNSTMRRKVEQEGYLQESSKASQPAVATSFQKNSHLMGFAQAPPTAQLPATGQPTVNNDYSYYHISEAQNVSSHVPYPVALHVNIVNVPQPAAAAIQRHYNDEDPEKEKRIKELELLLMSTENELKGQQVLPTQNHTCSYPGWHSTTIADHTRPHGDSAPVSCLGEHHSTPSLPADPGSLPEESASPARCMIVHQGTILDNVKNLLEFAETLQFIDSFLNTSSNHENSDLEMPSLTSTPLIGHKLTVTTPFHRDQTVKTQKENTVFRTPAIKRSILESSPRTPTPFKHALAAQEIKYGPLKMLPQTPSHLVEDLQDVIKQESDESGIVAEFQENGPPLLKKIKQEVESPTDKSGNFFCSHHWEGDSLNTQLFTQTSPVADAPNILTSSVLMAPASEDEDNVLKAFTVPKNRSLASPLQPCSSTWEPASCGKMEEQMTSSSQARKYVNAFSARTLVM
Summary of the method: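 Fluorescence signals from capillary electrophoresis of RT-PCR-amplified reporter cDNA give the read-out. Cells: HepG2 transfected with multiple cis-regulated reporter units. Exposure lasts 24 hours; DMSO defines baseline for gain or loss of signal.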

[11] = ATG_M_19_TRANS: Attagene TRANS-FACTORIAL HepG2 Assay for M19 Transcription Factor (Internal Marker) (AID 2282974); conditions: HepG2 Attagene TRANS-FACTORIAL M19 internal marker reporter
Summary of the method: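 Measured here: internal-marker reporter transcript from HepG2 cells transfected with MRTUs, harvested at 24 h. cDNA PCR products were 6-FAM labelled by primer extension, cut with HpaI for 2 h at 37 C, and resolved by CE.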

[12] = molecular target: Glucocorticoid receptor (Homo sapiens) (UniProt P04150); experiment: ATG_GR_TRANS: Attagene TRANS-FACTORIAL HepG2 Assay for human Glucocorticoid Receptor (GR) (AID 2282978); conditions: HepG2 Attagene TRANS GR reporter, mRNA transcription;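 note: activators score as hits since higher reporter transcript over DMSO is fitted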
Glucocorticoid receptor (Homo sapiens), sequence (P04150 whole entry, looked up, the tested form may be a part): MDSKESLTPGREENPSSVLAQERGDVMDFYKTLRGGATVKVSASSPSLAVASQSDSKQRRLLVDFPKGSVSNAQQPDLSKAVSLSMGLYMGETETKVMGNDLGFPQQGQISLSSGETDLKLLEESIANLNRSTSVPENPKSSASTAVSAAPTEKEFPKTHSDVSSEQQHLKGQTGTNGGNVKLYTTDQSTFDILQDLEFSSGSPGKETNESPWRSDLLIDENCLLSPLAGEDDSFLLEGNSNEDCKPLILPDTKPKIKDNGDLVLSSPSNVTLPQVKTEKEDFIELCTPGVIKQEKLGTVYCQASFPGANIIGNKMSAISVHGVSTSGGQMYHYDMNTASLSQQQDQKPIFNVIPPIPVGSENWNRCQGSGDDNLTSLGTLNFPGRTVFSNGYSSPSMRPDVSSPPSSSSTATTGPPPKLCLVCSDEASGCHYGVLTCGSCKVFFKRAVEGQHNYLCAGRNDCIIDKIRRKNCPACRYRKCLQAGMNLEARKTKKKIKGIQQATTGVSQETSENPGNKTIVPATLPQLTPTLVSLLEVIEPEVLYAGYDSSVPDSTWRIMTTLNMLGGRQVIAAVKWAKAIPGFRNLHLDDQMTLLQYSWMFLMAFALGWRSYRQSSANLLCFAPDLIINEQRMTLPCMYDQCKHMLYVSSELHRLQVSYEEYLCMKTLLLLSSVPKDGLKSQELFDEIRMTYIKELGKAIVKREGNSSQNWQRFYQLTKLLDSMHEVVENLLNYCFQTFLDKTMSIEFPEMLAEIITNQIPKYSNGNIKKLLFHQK
Summary of the method: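 Measurement of GAL4-UAS-driven reporter mRNA in human HepG2 liver cells 24 h post-dosing, using RT-PCR with fluorescent labelling and capillary electrophoresis; the transfected constructs report exogenous NR-GAL4 chimera activity, fitted upward against DMSO.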

[13] = molecular target: Oxysterols receptor LXR-alpha (Homo sapiens) (UniProt Q13133); experiment: ATG_LXRa_TRANS: Attagene TRANS-FACTORIAL HepG2 Assay for human Liver X Receptor alpha (LXRa) (AID 2282980); conditions: HepG2 Attagene TRANS reporter, LXRa transactivation
Summary of the method: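 Transient HepG2 transfectants, 24 h dosing, RT-PCR/CE mRNA reporter quantitation; gain-of-signal vs DMSO.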

[14] = molecular target: Oxysterols receptor LXR-beta (Homo sapiens) (UniProt P55055); experiment: ATG_LXRb_TRANS: Attagene TRANS-FACTORIAL HepG2 Assay for human Liver X Receptor beta (LXRb) (AID 2282981); conditions: HepG2 Attagene TRANS GAL4-LXRb reporter, mRNA
Oxysterols receptor LXR-beta (Homo sapiens), sequence (P55055 whole entry, looked up, the tested form may be a part): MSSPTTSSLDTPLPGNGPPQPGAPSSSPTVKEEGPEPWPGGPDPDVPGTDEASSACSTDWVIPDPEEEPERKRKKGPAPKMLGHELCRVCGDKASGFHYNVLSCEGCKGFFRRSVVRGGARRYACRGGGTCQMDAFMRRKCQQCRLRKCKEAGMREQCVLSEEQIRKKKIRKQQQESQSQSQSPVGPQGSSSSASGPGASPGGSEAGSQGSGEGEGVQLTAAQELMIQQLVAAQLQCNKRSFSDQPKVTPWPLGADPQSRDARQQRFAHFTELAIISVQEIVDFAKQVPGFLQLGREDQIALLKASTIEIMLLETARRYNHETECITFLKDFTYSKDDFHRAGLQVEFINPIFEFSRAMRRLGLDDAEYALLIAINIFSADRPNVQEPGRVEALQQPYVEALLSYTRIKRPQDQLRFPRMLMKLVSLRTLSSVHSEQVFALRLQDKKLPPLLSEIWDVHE
Summary of the method: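 Readout: fluorescent reporter mRNA fragments resolved by capillary electrophoresis after RT-PCR. System: transiently transfected human HepG2, exogenous LXRb-Gal4 chimera driving GAL4-UAS reporter, 24 h dosing. Activity fitted upward against DMSO baseline.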

[15] = ATG_M_06_TRANS: Attagene TRANS-FACTORIAL HepG2 Assay for M06 Transcription Factor (Internal Marker) (AID 2282983); conditions: HepG2 Attagene TRANS M06 internal marker reporter
Summary of the method: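 Human liver HepG2 cells bearing transiently transfected chimeric NR-GAL4 reporter units were treated with chemicals for 24 h. Total RNA was reverse-transcribed, reporter sequences amplified and labelled, then quantified by capillary electrophoresis. Activity was fitted upward relative to DMSO.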

[16] = ATG_M_32_TRANS: Attagene TRANS-FACTORIAL HepG2 Assay for M32 Transcription Factor (Internal Marker) (AID 2282984); conditions: HepG2 Attagene TRANS M32 internal marker reporter;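 note: transcript level of a background control reporter unit measured by RT-PCR and capillary electrophoresis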
Summary of the method: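 Read-out: fluorescent reporter cDNA fragments resolved by capillary electrophoresis after RT-PCR of total RNA. Transfected HepG2 cells were exposed to chemical for 24 h. Activity scored in the positive direction relative to DMSO.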

[17] = ATG_TGFb_CIS: Attagene CIS-FACTORIAL HepG2 Assay for human Transforming Growth Factor (TGF) (AID 2282967; active = hit-call score of the fitted dose curve at least 0.9, where 1 is the maximum; inactive = score below 0.9); conditions: HepG2 Attagene CIS TGFb reporter, mRNA transcription; actives raise or lower the signal
Summary of the method: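 Endogenous TGFB1-linked transcription factor activity read as reporter mRNA via RT-PCR and capillary electrophoresis, 24 h after dosing transiently transfected HepG2 cells. Gain or loss of signal fitted relative to DMSO.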

[18] = molecular target: Hepatocyte nuclear factor 4-alpha (Homo sapiens) (UniProt P41235); experiment: ATG_HNF4a_TRANS: Attagene TRANS-FACTORIAL HepG2 Assay for human Hepatocyte Nuclear Factor 4 alpha (HNF4a) (AID 2282982); conditions: HepG2 HNF4a transactivation reporter, mRNA readout
Hepatocyte nuclear factor 4-alpha (Homo sapiens), sequence (P41235 whole entry, looked up): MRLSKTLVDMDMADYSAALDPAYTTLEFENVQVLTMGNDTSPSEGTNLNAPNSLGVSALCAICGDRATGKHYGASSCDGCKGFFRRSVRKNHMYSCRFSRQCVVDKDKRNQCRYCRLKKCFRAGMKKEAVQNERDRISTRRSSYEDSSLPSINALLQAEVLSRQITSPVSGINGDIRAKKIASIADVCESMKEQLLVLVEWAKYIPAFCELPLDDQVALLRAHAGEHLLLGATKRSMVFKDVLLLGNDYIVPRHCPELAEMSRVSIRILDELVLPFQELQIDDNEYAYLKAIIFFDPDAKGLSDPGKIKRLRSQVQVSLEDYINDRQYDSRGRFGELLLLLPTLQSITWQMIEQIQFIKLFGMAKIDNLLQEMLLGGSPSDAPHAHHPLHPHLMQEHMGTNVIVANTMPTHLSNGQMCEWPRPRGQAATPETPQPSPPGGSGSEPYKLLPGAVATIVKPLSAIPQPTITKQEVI
Summary of the method: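 Transient MRTU transfection of HepG2, 24 h dosing. Readout: reporter mRNA via RT-PCR + capillary electrophoresis, fluorescence; activity fit upward relative to DMSO control.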

[19] = molecular target: Nuclear receptor subfamily 1 group I member 3 (Homo sapiens) (UniProt Q14994); experiment: ATG_CAR_TRANS: Attagene TRANS-FACTORIAL HepG2 Assay for human Constitutive Androstane Receptor (CAR) (AID 2282969); conditions: HepG2 Attagene TRANS-FACTORIAL CAR reporter;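 note: activators raise reporter mRNA above DMSO so AC50 marks induction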
Nuclear receptor subfamily 1 group I member 3 (Homo sapiens), sequence (Q14994 whole entry, looked up, the tested form may be a part): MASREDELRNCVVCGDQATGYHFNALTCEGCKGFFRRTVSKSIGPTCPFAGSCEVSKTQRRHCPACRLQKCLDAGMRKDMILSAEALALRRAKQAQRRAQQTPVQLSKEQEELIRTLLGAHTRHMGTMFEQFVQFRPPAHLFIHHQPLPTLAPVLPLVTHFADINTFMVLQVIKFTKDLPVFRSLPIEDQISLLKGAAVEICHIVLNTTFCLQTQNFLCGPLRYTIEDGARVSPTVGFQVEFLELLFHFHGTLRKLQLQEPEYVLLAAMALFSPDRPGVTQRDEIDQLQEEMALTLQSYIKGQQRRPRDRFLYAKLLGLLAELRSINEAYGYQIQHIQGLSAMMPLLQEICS
Summary of the method: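 Transiently transfected HepG2, multiplex TRANS reporters (CAR-Gal4 chimera driving GAL4-UAS reporter). 24 h dosing. Readout: reporter transcript by RT-PCR + capillary electrophoresis, fluorescence intensity; positive direction vs DMSO.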

[20] = molecular target: Steroid hormone receptor ERR1 (Homo sapiens) (UniProt P11474); experiment: ATG_ERRa_TRANS: Attagene TRANS-FACTORIAL HepG2 Assay for human Estrogen-Related Receptor alpha (ERRa) (AID 2282971); conditions: HepG2 Attagene TRANS reporter, ERRa transactivation
Steroid hormone receptor ERR1 (Homo sapiens), sequence (P11474 whole entry, looked up, the tested form may be a part): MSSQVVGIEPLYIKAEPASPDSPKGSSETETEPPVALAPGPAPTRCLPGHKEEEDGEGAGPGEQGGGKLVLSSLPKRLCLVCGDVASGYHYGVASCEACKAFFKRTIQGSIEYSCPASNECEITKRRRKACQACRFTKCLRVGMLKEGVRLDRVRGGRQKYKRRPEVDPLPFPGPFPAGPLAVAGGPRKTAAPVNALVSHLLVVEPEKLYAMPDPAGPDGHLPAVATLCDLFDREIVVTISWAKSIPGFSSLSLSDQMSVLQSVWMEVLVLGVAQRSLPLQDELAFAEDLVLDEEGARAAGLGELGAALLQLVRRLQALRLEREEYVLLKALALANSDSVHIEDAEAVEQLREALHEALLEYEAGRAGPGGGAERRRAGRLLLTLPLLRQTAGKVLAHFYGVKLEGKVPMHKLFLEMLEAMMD
Summary of the method: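 HepG2 cells were transiently transfected with multiple GAL4-UAS reporter units, then dosed with compound for 24 h. Total RNA was reverse-transcribed, reporter cDNA PCR-amplified and fluorescently labelled, and fragments resolved by capillary electrophoresis; induction was compared with DMSO.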

Measured: AC50

O=C(O)C(F)(F)C(F)(F)C(F)(F)C(F)(F)C(=O)O
inactive: [1] | [2] | [3] | [4] | [5] | [6] | [7] | [8] | [9] | [10]

C=C1C[C@H]2[C@@H]3C=C(C)C4=CC(=O)CC[C@]4(C)[C@H]3CC[C@]2(C)[C@@]1(OC(C)=O)C(C)=O
active: [1] 18.9 µM | [2] 52.8 µM | [5] 88 µM | [12] 10.6 nM | [13] 16.6 µM
inactive: [11] | [6] | [14] | [15] | [16] | [9] | [10]

CC1(C)C(=O)N(CO)C(=O)N1CO
inactive: [1] | [2] | [17] | [5] | [6] | [8] | [13] | [14] | [18] | [16] | [10]

Nc1ncnc2nc[nH]c12
inactive: [1] | [2] | [17] | [5] | [6] | [12] | [8] | [18] | [10]

CC(C)C(=O)OCCOc1ccccc1
inactive: [1] | [2] | [3] | [5] | [11] | [12] | [13] | [15] | [10]

CCN1CCCC1=O
inactive: [1] | [2] | [3] | [19] | [5] | [8] | [13] | [15] | [16] | [9] | [10]

CC(=O)OC1CCCCC1
not listed: [4] | [9] | [11] | [12] | [13] | [14] | [17] | [19]
inactive: all other assays above

CC1=CP(=O)(c2ccccc2)CC1 (stereo unspecified)
inactive: [1] | [2] | [3] | [20] | [5] | [11] | [7] | [8] | [9] | [10]

CC(C)(O)Cc1ccccc1
inactive: [1] | [3] | [4] | [20] | [5] | [9] | [10]

O=C(OCc1ccccc1)c1ccc(O)cc1
inactive: [17] | [11] | [12] | [8] | [13] | [14] | [15]
active: [1] 124 µM | [4] 26.7 µM | [5] 147 µM | [9] 158 µM

C1CNCCN1
inactive: [1] | [17] | [3] | [4] | [5] | [6] | [16] | [10]

CC(C)c1ccc2ncccc2c1
inactive: [1] | [19] | [4] | [20] | [5] | [6] | [7] | [8] | [15] | [10]

CC(C)=NNC(N)=S
inactive: [1] | [17] | [5] | [6] | [8] | [15] | [9] | [10]

NC(=O)Nc1ccccc1
inactive: [1] | [17] | [20] | [5] | [11] | [18] | [16] | [10]
